Data published in PMC7862700, “An all-to-all approach to the identification of sequence-specific readers for epigenetic DNA modifications on cytosine”.

Tests used:
Test in all cases: DAPPL (digital affinity profiling via proximity ligation, sequencing); 10 mM Tris-HCl pH 7.5, 50 mM NaCl, 1 mM DTT, 4% glycerol, room temperature, 30 min; GST-TFs on glutathione beads, 16-mer random dsDNA library, 0.1% formaldehyde crosslink after washing; high values mean tight binding
FEV = biological target: T1, FEV (Homo sapiens, UniProt Q99581 1-238); settings: protein: recombinant; tags: N-terminal GST; dsDNA, one strand shown
T1 sequence: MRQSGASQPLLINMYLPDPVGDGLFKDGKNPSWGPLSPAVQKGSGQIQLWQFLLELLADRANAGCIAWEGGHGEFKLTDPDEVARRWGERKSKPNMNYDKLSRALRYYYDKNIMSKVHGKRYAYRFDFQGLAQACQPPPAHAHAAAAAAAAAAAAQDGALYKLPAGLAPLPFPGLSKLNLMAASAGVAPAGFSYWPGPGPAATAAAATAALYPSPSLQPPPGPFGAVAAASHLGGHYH
Outline: (§1)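 After expression in yeast as GST fusions, human transcription factors were bound to glutathione beads, DNA-barcoded and mixed with a tag-only sample. The pools were incubated with 200 nmole of a 16-mer random double-stranded DNA library in Tris/NaCl/DTT/glycerol buffer (30 min, room temperature), washed and crosslinked with 0.1% formaldehyde. Proximity ligation with BsaI/T4 ligase ran for 1 h at 37 °C, before PCR amplification and sequencing on an Illumina NextSeq500. Binding signal is a hexamer's read frequency for a factor divided by its frequency for the tag-only sample.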

ETV5 = ETV5 (Homo sapiens, UniProt P41161 1-510); settings: protein: recombinant; tags: N-terminal GST; dsDNA, one strand shown
Outline: as §1

HSF1 = HSF1 (Homo sapiens, UniProt Q00613 1-529); settings: protein: recombinant; tags: N-terminal GST; chain copies: 3; dsDNA, one strand shown
Outline: as §1

SPIC = biological target: T2, SPIC (Homo sapiens, UniProt Q8N5J4 1-248); settings: protein: recombinant; tags: N-terminal GST; dsDNA, one strand shown
T2 sequence: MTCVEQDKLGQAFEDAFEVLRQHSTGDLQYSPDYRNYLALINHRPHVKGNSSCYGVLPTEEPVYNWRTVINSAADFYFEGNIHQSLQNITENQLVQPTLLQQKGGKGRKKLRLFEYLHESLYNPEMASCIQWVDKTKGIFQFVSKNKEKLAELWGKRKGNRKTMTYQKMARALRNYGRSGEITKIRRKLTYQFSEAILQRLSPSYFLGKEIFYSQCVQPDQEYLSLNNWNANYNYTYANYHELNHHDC
Outline: as §1

ELF4 = ELF4 (Homo sapiens, UniProt Q99607 1-663); settings: protein: recombinant; tags: N-terminal GST; dsDNA, one strand shown
Outline: as §1

ELK4 = biological target: T3, ELK4 (Homo sapiens, UniProt P28324-2 1-405); settings: protein: recombinant; tags: N-terminal GST; dsDNA, one strand shown
T3 sequence: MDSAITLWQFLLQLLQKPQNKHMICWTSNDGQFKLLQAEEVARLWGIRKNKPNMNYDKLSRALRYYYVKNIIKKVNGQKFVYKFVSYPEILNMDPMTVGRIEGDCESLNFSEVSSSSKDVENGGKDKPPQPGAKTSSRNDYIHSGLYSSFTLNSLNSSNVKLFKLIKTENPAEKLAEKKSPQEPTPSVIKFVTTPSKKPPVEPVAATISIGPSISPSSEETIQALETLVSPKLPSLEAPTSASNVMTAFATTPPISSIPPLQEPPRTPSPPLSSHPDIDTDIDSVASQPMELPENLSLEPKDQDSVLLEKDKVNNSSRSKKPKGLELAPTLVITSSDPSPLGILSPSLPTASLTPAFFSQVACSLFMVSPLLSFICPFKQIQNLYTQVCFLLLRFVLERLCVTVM
Outline: as §1

ETV2 = biological target: T4, ETV2 (Homo sapiens, UniProt O00321 1-342); settings: protein: recombinant; tags: N-terminal GST; dsDNA, one strand shown
T4 sequence: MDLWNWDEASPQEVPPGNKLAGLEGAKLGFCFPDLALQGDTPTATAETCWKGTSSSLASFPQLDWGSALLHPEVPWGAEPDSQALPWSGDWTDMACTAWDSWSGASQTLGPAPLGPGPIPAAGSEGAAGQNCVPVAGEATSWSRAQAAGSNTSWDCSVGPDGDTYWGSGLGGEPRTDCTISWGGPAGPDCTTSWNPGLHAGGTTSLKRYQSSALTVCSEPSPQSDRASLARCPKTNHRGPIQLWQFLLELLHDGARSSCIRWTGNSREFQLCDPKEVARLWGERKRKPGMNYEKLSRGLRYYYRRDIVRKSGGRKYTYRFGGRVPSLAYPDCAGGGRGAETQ
Outline: as §1

ELF3 = biological target: T5, ELF3 (Homo sapiens, UniProt P78545 1-371); settings: protein: recombinant; tags: N-terminal GST; dsDNA, one strand shown
T5 sequence: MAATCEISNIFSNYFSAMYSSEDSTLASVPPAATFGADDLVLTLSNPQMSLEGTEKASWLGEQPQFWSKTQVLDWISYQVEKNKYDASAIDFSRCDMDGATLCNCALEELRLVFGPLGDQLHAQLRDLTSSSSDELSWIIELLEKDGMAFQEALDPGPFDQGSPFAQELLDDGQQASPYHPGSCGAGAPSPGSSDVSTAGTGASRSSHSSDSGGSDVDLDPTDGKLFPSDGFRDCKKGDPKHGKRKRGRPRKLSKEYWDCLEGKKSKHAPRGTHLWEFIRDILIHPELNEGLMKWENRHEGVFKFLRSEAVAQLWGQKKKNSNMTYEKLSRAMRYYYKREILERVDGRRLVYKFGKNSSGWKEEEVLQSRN
Outline: as §1

CRX = CRX (Homo sapiens, UniProt O43186 1-299); settings: protein: recombinant; tags: N-terminal GST; dsDNA, one strand shown
Outline: as §1

ETV1 = ETV1 (Homo sapiens, UniProt P50549 1-477); settings: protein: recombinant; tags: N-terminal GST; dsDNA, one strand shown
Outline: as §1

ERF = biological target: T6, ERF (Homo sapiens, UniProt P50548 1-548); settings: protein: recombinant; tags: N-terminal GST; dsDNA, one strand shown
T6 sequence: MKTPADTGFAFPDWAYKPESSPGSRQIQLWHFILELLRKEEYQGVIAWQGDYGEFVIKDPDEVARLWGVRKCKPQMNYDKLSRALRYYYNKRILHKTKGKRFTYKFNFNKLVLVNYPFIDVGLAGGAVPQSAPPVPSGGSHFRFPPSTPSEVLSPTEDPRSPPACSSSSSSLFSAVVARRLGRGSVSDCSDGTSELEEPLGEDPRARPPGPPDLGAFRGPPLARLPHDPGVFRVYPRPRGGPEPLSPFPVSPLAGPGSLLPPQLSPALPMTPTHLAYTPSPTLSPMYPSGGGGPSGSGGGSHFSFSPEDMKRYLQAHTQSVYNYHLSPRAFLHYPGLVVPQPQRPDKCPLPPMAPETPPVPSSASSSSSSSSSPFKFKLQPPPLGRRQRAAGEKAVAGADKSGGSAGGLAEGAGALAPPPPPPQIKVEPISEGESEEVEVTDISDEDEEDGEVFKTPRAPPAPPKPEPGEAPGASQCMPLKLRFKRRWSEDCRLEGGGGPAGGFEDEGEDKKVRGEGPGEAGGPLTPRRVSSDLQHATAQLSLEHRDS
Outline: as §1

ETV3L = biological target: T7, ETV3L (Homo sapiens, UniProt Q6ZN32 1-361); settings: protein: recombinant; tags: N-terminal GST; dsDNA, one strand shown
T7 sequence: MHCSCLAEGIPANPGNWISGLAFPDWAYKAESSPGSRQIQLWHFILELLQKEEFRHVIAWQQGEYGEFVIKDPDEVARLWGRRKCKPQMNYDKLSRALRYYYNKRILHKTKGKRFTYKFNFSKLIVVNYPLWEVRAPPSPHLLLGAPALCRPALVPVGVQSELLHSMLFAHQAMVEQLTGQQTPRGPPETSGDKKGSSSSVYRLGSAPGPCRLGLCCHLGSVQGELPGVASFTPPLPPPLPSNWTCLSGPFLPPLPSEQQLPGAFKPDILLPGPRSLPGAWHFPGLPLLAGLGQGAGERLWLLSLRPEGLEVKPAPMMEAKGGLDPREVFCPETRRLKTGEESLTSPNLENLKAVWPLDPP
Outline: as §1

ETS2 = biological target: T8, ETS2 (Homo sapiens, UniProt P15036 1-469); settings: protein: recombinant; tags: N-terminal GST; dsDNA, one strand shown
T8 sequence: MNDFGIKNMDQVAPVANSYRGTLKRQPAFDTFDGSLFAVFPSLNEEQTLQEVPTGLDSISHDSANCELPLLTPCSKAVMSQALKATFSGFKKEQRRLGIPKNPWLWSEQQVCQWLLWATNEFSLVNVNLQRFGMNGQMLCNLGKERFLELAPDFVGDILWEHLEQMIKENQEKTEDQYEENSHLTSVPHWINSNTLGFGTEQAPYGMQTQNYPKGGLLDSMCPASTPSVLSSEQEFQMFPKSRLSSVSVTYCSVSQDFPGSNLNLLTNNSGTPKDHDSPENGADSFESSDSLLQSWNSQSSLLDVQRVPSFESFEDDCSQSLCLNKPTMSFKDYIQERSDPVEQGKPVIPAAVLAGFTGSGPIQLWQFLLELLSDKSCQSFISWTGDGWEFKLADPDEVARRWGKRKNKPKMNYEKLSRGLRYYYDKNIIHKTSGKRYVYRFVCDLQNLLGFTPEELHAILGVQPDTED
Outline: as §1

SPDEF = biological target: T9, SPDEF (Homo sapiens, UniProt O95238 1-335); settings: protein: recombinant; tags: N-terminal GST; dsDNA, one strand shown
T9 sequence: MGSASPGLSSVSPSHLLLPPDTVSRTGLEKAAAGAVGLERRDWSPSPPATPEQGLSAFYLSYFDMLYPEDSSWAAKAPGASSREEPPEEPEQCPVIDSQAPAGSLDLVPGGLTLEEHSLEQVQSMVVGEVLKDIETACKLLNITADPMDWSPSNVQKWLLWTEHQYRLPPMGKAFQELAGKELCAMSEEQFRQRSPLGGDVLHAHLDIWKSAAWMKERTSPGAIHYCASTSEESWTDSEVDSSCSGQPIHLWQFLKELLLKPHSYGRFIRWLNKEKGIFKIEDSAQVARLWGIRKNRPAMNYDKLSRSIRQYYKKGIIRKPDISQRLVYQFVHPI
Outline: as §1

ETV7 = biological target: T10, ETV7 (Homo sapiens, UniProt Q9Y603 1-341); settings: protein: recombinant; tags: N-terminal GST; dsDNA, one strand shown
T10 sequence: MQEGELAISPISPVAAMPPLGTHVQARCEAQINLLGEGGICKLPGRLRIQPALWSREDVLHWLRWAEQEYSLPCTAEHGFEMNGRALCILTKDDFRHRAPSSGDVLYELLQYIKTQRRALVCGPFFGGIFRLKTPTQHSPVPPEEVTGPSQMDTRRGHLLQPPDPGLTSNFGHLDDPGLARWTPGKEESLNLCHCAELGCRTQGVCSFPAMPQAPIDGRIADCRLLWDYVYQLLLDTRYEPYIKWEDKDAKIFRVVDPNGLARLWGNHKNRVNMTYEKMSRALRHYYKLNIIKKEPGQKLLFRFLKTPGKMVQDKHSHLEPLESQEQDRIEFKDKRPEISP
Outline: as §1

ELF5 = biological target: T11, ELF5 (Homo sapiens, UniProt Q9UKW6-2 1-255); settings: protein: recombinant; tags: N-terminal GST; dsDNA, one strand shown
T11 sequence: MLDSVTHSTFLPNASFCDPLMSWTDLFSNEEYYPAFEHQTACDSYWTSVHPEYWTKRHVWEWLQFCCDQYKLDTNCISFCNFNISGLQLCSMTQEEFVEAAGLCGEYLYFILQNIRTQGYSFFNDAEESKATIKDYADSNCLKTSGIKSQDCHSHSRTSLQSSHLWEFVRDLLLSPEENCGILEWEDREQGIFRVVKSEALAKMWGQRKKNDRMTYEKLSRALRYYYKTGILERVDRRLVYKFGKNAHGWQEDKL
Outline: as §1

ETV3 = biological target: T12, ETV3 (Homo sapiens, UniProt P41162-2 1-143); settings: protein: recombinant; tags: N-terminal GST; dsDNA, one strand shown
T12 sequence: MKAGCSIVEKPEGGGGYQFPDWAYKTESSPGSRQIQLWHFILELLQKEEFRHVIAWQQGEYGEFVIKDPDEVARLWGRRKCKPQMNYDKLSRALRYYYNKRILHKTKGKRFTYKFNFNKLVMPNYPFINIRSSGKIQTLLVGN
Outline: as §1

ETV6 = ETV6 (Homo sapiens, UniProt P41212 1-452); settings: protein: recombinant; tags: N-terminal GST; dsDNA, one strand shown
Outline: as §1

Chain of ETV6 (P41212 whole entry): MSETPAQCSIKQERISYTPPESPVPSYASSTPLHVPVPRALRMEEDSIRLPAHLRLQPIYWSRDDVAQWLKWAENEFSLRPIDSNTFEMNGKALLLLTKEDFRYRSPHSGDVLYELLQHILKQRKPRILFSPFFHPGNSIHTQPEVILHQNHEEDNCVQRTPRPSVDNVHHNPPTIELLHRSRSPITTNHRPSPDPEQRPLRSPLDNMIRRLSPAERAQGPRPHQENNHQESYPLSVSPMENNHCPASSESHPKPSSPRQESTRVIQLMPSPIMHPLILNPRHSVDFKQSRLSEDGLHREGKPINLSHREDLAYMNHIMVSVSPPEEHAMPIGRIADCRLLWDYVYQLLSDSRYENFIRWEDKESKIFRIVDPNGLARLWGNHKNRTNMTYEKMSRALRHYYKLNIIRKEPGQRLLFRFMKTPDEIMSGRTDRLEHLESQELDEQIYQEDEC
Chain of ELF4 (Q99607 whole entry): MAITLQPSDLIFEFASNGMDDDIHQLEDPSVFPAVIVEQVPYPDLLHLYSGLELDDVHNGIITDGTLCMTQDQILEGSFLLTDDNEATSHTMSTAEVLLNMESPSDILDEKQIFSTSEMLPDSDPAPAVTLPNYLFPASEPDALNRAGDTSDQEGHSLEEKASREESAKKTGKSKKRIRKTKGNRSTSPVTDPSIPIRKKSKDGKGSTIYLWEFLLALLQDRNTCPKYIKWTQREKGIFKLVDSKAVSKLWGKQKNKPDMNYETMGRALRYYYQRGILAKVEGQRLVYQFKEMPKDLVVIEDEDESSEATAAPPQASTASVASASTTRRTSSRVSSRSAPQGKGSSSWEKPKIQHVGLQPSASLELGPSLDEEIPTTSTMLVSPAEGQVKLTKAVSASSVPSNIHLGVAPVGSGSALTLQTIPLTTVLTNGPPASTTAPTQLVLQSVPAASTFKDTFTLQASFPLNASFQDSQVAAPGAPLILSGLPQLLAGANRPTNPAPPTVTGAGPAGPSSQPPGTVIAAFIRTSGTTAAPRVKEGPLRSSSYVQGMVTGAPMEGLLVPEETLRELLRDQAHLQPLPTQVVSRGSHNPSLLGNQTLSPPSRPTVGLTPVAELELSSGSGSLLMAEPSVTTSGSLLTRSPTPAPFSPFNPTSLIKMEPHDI
Chain of ETV1 (P50549 whole entry): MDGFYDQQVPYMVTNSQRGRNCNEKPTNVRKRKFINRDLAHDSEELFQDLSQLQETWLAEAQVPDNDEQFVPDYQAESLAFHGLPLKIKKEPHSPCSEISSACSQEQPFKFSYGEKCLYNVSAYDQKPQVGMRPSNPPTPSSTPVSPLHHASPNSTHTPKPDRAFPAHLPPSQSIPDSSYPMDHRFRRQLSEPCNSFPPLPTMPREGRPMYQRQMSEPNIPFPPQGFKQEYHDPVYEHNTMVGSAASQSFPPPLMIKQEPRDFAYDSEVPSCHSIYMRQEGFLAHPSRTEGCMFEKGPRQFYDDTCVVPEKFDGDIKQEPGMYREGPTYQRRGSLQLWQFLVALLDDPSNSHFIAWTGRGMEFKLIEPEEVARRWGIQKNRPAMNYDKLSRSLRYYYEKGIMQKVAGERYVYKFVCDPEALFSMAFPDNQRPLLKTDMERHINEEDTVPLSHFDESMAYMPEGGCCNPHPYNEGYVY
Chain of CRX (O43186 whole entry): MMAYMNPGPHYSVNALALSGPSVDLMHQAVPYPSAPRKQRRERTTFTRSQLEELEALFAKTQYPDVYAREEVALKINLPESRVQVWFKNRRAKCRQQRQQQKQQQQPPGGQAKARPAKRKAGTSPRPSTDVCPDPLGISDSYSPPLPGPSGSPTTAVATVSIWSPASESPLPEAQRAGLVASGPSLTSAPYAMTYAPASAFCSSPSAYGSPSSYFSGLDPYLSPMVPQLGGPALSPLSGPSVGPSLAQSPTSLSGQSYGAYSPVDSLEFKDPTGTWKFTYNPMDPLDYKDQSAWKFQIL
Chain of HSF1 (Q00613 whole entry): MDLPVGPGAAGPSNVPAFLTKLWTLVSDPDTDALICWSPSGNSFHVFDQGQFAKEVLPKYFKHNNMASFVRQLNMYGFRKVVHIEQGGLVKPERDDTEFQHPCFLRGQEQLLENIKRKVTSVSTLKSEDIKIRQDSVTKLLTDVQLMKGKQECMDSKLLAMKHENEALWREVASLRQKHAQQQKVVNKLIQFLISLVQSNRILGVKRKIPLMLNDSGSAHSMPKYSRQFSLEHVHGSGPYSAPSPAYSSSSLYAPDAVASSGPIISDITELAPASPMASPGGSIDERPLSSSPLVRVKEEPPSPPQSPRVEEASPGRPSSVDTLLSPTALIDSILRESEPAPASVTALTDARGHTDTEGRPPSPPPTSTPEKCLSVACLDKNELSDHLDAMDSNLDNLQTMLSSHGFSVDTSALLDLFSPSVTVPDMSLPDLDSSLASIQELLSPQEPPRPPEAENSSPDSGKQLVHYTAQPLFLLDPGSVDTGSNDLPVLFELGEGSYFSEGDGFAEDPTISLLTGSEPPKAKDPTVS
Chain of ETV5 (P41161 whole entry): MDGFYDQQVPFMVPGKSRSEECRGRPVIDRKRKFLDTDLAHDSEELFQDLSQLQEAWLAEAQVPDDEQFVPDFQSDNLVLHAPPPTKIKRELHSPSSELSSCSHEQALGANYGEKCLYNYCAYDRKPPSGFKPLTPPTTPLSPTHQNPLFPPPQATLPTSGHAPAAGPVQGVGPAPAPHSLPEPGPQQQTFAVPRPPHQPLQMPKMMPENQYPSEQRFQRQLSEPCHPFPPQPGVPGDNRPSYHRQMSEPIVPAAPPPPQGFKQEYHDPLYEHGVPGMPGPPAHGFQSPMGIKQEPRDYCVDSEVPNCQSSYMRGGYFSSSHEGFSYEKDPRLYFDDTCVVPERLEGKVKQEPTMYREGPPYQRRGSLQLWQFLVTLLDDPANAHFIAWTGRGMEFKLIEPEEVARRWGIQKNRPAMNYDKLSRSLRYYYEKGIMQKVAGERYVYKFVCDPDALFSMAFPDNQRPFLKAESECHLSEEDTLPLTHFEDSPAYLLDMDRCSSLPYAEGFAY

For GTAAAA, the binding signal (FEV) was 1.07 fold enrichment (6-mer frequency, TF over GST control), the binding signal (ETV5) was 1.19 fold enrichment (6-mer frequency, TF over GST control) and the binding signal (HSF1) was 1.11 fold enrichment (6-mer frequency, TF over GST control). For the same sequence, the binding signal (SPIC) was 1.13 fold enrichment (6-mer frequency, TF over GST control), the binding signal (ELF4) was 1.14 fold enrichment (6-mer frequency, TF over GST control) and the binding signal (ELK4) was 1.02 fold enrichment (6-mer frequency, TF over GST control). For the same sequence, the binding signal (ETV2) was 1.21 fold enrichment (6-mer frequency, TF over GST control), the binding signal (ELF3) was 1.13 fold enrichment (6-mer frequency, TF over GST control) and the binding signal (CRX) was 1.03 fold enrichment (6-mer frequency, TF over GST control). The binding signal (ETV1) was 1.06 fold enrichment (6-mer frequency, TF over GST control), the binding signal (ERF) was 1.13 fold enrichment (6-mer frequency, TF over GST control) and the binding signal (ETV3L) was 1.14 fold enrichment (6-mer frequency, TF over GST control). The binding signal (ETS2) was 1.13 fold enrichment (6-mer frequency, TF over GST control), the binding signal (SPDEF) was 1.09 fold enrichment (6-mer frequency, TF over GST control) and the binding signal (ETV7) was 1.18 fold enrichment (6-mer frequency, TF over GST control). The binding signal (ELF5) was 1.18 fold enrichment (6-mer frequency, TF over GST control), the binding signal (ETV3) was 1.16 fold enrichment (6-mer frequency, TF over GST control) and the binding signal (ETV6) was 1.14 fold enrichment (6-mer frequency, TF over GST control).
